Bioassay records deposited in PubChem BioAssay by National Center for Advancing Translational Sciences (NCATS).
DRD3 antagonist: blocks the human D3 dopamine receptor | max response, negative = inhibition, % | D3R cells, DiscoveRx beta-arrestin luminescence, antagonist mode; active compounds read low | P35462 | actives 2.5% (n = 360,000); in the data active means max response below about -50%; inconclusive means no clear call, values can overlap the other calls
Target sequence (P35462 whole entry, looked up): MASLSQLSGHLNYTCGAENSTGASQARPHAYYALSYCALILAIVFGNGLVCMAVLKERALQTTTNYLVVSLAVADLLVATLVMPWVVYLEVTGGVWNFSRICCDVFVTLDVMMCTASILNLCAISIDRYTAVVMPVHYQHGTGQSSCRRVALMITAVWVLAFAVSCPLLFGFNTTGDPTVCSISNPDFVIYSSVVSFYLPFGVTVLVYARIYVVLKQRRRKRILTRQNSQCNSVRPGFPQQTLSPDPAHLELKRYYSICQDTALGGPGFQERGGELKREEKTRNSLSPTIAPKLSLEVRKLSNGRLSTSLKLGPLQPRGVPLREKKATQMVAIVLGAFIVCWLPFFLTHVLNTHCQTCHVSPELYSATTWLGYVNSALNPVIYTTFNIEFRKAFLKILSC
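Cells expressing the human receptor were seeded at 1500 cells/well, incubated overnight at 37 degrees C in 5% CO2, then exposed to library compounds with dopamine controls for 90 minutes at 37 degrees C before luminescent detection.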
a7 integrin act: integrin-mediated muscular dystrophy alleviation activation | actives 0.064% (n = 350,000) | Potency, µM (titrated, usually from 38.3 µM), actives largely listed as activators | alpha7betagal myoblasts, beta-gal FDG fluorescence, 48 h; active means well fitted activation curve with a large enough effect; inconclusive means small, poorly fitted or top-dose-only effect; inactive means no such curve, though single readings can be large or run the other way; further: nearly all actives have a fitted effect of over 60% in size
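Alpha7betagal+/- myoblasts (passage 13) were plated 16-24 hr, then exposed to compounds (1:260 dilution of DMSO stock) for 48 hours at 37C. After MPER lysis, β-galactosidase reporter activity was read as FDG fluorescence (ex 480/em 540) after 30 minutes.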
DRD3 agonist: D3 dopamine receptor (human) agonism; P35462; D3R DiscoveRx beta-arrestin cells, luminescence, 90 min; max activation, %; actives 0.58% (n = 410,000); AID 652048; in the data active means max activation above about 30%
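Cells at 1500/well, incubated overnight, then treated with pinned compounds (dopamine as control) for 90 min at 37 degrees C. DiscoveRx reagent added for 30 - 60 minutes at room temperature; luminescence read.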
Of the large screens only hits and unclear results are named; the others gave an inactive call; ! = repeats disagree. Shown are actives, neighbours in structure and some others; about 2.9% of the full set was active somewhere.

COc1ccc2cc(C(=O)Nc3ccc(O)cc3)sc(=O)c2c1OC	none
COc1cc(NS(=O)(=O)c2ccc(NC(=O)C3CCCO3)cc2)nc(OC)n1 (centres undefined)	none
CCOc1cc(CN2CCN(C(=O)c3ccco3)CC2)ccc1OC	DRD3 antagonist inconclusive, DRD3 agonist 44
COc1cc(Br)cc(CN2CCN(C/C=C/c3ccccc3)CC2)c1O	DRD3 antagonist inconclusive
COC(=O)[C@@]1(C)[C@H]2C(=O)N(C)C(=O)[C@H]2[C@H]2CN=C(SCC(=O)c3ccccc3)N21	none
Cc1ccc(S(=O)(=O)CC(O)COc2ccccc2C#N)cc1 (centres undefined)	none
CC1(C(=O)NS(=O)(=O)c2ccccc2OC(F)(F)F)CCN1C(=O)c1ccco1 (centres undefined)	DRD3 antagonist -59.7 (no result: a7 integrin act)
CCc1ccccc1N(CC(=O)NCc1ccco1)C(=O)c1snc(C(N)=O)c1N	DRD3 antagonist -55
O=C(Nc1ccccc1N1CCCCC1)C1CCN(C(=O)c2ccc(Cl)cc2)CC1	DRD3 antagonist -59
COC(=O)CSc1nnc(-c2ccncc2)o1	none
O=C(CN1CCCC1)NC(c1ccccc1)c1ccccc1	none
CCn1cc(S(=O)(=O)CC(=O)Nc2ccc3c(c2)OCO3)c2ccccc21	none
Cc1nc2nc(C(F)(F)F)[nH]n2c(=O)c1Cc1ccccc1	none (no result: DRD3 antagonist, a7 integrin act)
COc1ccc(/C=C2\CCCC3C2=NN(C(=O)c2scnc2C)C3c2ccc(OC)c(OC)c2)cc1OC (centres undefined)	DRD3 agonist 72
COc1cccc(CC2(CO)CCCN(C/C=C/c3ccccc3OC)C2)c1 (centres undefined)	DRD3 antagonist -82
CCOC(=O)c1c(C)oc2cc(Br)c(OC(C)C(=O)OCC)cc12 (centres undefined)	none
CCOC(=O)c1cc(C)[nH]c(=O)c1C#N	none
O=C(CN1C(=O)c2ccccc2S1(=O)=O)NC1CCCC1	DRD3 antagonist -52
COc1ccc(/C=C(\NC(=O)c2ccc(Cl)cc2)C(=O)NCCCn2ccnc2)cc1OC	none
CCc1cccc(OCCCCNCCOC)c1	DRD3 antagonist -67
CSCCC(NS(=O)(=O)c1ccccc1)C(=O)OCc1cc(=O)oc2cc(O)ccc12 (centres undefined)	DRD3 antagonist -52
N#Cc1c(N2CCN(C(=O)c3ccccc3)CC2)nc(-c2ccccc2)c2c1CCCC2	DRD3 antagonist inconclusive
Cc1ccc(C(C)C)c(OCCCNCc2cccnc2)c1	DRD3 antagonist inconclusive
CCOC(=O)N1CCN(C(=O)COc2ccc3c(c2)C(=O)CC(C)(C)O3)CC1	none
CCCCn1c(=O)[nH]c(=O)c2c1nc(CN1C(=O)c3ccccc3S1(=O)=O)n2CCC	none
c1cncc(CSc2ccc(-c3cccs3)nn2)c1	none
CCOc1ccc(S(=O)(=O)N(CC(=O)N2CCc3ccccc32)Cc2ccco2)cc1	DRD3 antagonist -66
CN(Cc1cccnc1)Cc1cn(C)nc1-c1ccc(Oc2ccccc2)cc1	none
CCCCN(C(=O)c1[nH]c(C)c(C(=O)OCC)c1C)c1c(N)n(CCCC)c(=O)[nH]c1=O	none
COCc1nnc(NS(=O)(=O)c2ccc([N+](=O)[O-])cc2)s1	DRD3 antagonist -58
CN(C)CC(c1ccccc1)c1ccccc1	none
CN1CCN(C(=O)/C(=C/c2ccccc2)c2ccccc2)CC1	DRD3 antagonist -59
CC1(C)C=Cc2c(ccc3c2OC[C@H](c2ccc(O)cc2O)C3)O1	none
CN(Cc1ccccc1)C(=O)COC(=O)c1ccc2ccccc2n1	a7 integrin act inconclusive
CS(=O)(=O)Nc1cccc2cccnc12	DRD3 antagonist -57
Oc1ccc(Cl)cc1N=Cc1sc2ccccc2c1Cl	none
CCN(CC)CCN(C(=O)c1ccc2c(c1)CCCC2)c1nc2ccc(F)cc2s1	none
CCOC(=O)C1CCN(Cc2cccc(OC)c2)CC1	none
Cc1cc(NS(=O)(=O)c2ccc(NC(=O)CSc3nc4sc(C(=O)O)c(C)c4c(=O)[nH]3)cc2)no1	none
C=C1C(=O)[C@]23C[C@H]1CCC2[C@@]1(C)C(C[C@@H]3O)[C@](C)(C(=O)OC)CC[C@@H]1OC(C)=O (some centres undefined)	DRD3 antagonist -133 (no result: a7 integrin act)
O=C(Nc1ccc(Cl)cc1)N(CCCN1CCOCC1)Cc1cccs1	none
CCn1c2ccccc2c2cc(CN3CCN(Cc4ccccc4F)CC3)ccc21	none (no result: DRD3 antagonist, a7 integrin act)
NC(=O)c1ccsc1NC(=O)COC(=O)c1ccc(Cl)cc1	a7 integrin act inconclusive
CC1CCN(C(=O)COC(=O)Cc2c[nH]c3ccccc23)CC1	none
Cc1ccc(C(=O)c2c3ccc(C(F)(F)F)cc3[n+]([O-])n2CCCC(N)=O)cc1	none
COC1=C(Br)C(=O)c2nc(C)ccc2C1=O	DRD3 antagonist -118.5
Cn1c(=O)[nH]c(=O)c2c1nc(N1CCCCCC1)n2CCSc1nc2ccccc2o1	none
Cc1ccc2c(c1)N(CCC(=O)NCCCN1CCCC1)C(=O)CO2	none
Cc1ccc(NC(=O)CN2C(=O)/C(=C3\SC(=S)N(C4CCS(=O)(=O)C4)C3=O)c3ccccc32)cc1 (centres undefined)	none
CN(C)CCNC(=O)C(c1ccccc1)c1ccccc1	a7 integrin act inconclusive
COCc1cc(C)c2c(N)c(C#N)sc2n1	none
CS(=O)(=O)/C(C#N)=C/c1cccn1S(=O)(=O)c1cccc2ccccc12	none (no result: a7 integrin act)
NC(c1csc(Nc2ccc(C(=O)NCCCO)cn2)n1)C1CCCCC1 (centres undefined)	none (no result: a7 integrin act)
CCn1c(SCC(=O)O)nc2ccccc21	none
C=CCn1c(NS(=O)(=O)c2ccccc2)c(S(=O)(=O)c2ccc(C)cc2)c2nc3ccccc3nc21	none
CC(C)C[C@H]1CN(CCCC[C@H]2CNC(=O)C(=O)N2CCc2ccccc2)C(=O)C(=O)N1Cc1ccccc1	none (no result: a7 integrin act)
Cc1cc2nc3ccc(=[N+](C)C)cc-3sc2cc1N	DRD3 antagonist -54
Cn1c(=O)c2[nH]c(COc3ccccc3)nc2n(C)c1=O	none
CC(=O)c1ccc(NC(=O)CCn2nc(C)c(S(=O)(=O)N3CCC(C)CC3)c2C)cc1	none (no result: DRD3 antagonist, a7 integrin act)
CC(C)C[C@H](NC(=O)c1nc[nH]c1C(=O)N[C@@H](CC(C)C)C(=O)OC(C)(C)C)C(=O)OC(C)(C)C	DRD3 antagonist -55
CC[C@@]12C(=O)N(c3ccc(OC)cc3)C(=O)N1[C@H](c1cccc(C)c1)[C@@H]1C(=O)N(Cc3ccccc3)C(=O)[C@@H]12	DRD3 agonist 45
COc1ccc2c(CN3CCN(Cc4ccccc4)CC3)cc(=O)oc2c1	DRD3 antagonist -68.1
O=C(O)c1ccc(Nc2nc3ccccc3c3nncn23)cc1	none (no result: DRD3 antagonist, a7 integrin act)
C=CCc1cc(C)ccc1OCCOCCC(C(=O)OCC)C(=O)OCC	none
CCC(=NCc1ccco1)c1c(C(F)(F)F)[nH]n(-c2nc3ccccc3s2)c1=O	none
C/C(=C\c1ccccc1)CN1CCN(C)CC1	DRD3 antagonist -56
CCOC(=O)N1CCN(C(=O)CN(Cc2ccc(Cl)cc2)S(C)(=O)=O)CC1	none
O=C(O)c1ccc(S(=O)(=O)N2CCC(n3nnc4cc(C(F)(F)F)ccc43)CC2)cc1	none
CC(=O)C1=C(O)C(=O)N(c2ccc(S(N)(=O)=O)cc2)C1c1ccc([N+](=O)[O-])cc1 (centres undefined)	DRD3 antagonist -81.5
CCN1CCCC1CNC(=O)c1cc(NC(C)=O)c(N(C)C)cc1OC (centres undefined)	DRD3 antagonist -88.4
